Among the data in PubChem BioAssay (NCATS) are Potency, activity change, positive = activation and activity change, negative = inhibition values, retold here.

Assay [1] has as its target Cytochrome P450 2C9 (Homo sapiens) (UniProt P11712). The assay is described as follows: qHTS Assay for Inhibitors and Substrates of Cytochrome P450 2C9 (AID 883). Also: nearly all actives have a fitted effect of over 60% in size. Also: potency is read from the fitted curve at half-maximal effect. As to activity change, negative = inhibition: % is scaled to controls: 0 for no effect and ±100 for the full control effect. Put shortly: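 Human CYP2C9 (10nM) hydroxylated Luciferin-H (100uM, at its KM) to luciferin in 25mM KPO4. Compound was preincubated 10 min at 37C, then NADPH regeneration started a 60 min reaction at 37C. Luminescence was read after detection reagent, normalized to 57uM sulphaphenazole.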
(qHTS replaces the single test concentration by a dilution series.)

The target in assay [2] is Cytochrome P450 3A4 (Homo sapiens) (UniProt P08684). Briefly: qHTS Assay for Inhibitors and Substrates of Cytochrome P450 3A4 (AID 884). Also: nearly all actives have a fitted effect of over 50% in size. Also: potency is read from the fitted curve at half-maximal effect. As to activity change, negative = inhibition: series mostly up to about 57 µM; % is scaled to controls: 0 for no effect and ±100 for the full control effect. The essentials: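 20 nM human CYP3A4 with 25 uM Luciferin-PPXE (at KM) in 200 mM KPO4, preincubated 10 min with compound; NADPH regeneration started a 60 min RT reaction. Luciferin detected by luminescence, normalized to 57 uM ketoconazole as full inhibition.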
Sequence of Cytochrome P450 3A4 (Homo sapiens) (P08684 whole entry, looked up): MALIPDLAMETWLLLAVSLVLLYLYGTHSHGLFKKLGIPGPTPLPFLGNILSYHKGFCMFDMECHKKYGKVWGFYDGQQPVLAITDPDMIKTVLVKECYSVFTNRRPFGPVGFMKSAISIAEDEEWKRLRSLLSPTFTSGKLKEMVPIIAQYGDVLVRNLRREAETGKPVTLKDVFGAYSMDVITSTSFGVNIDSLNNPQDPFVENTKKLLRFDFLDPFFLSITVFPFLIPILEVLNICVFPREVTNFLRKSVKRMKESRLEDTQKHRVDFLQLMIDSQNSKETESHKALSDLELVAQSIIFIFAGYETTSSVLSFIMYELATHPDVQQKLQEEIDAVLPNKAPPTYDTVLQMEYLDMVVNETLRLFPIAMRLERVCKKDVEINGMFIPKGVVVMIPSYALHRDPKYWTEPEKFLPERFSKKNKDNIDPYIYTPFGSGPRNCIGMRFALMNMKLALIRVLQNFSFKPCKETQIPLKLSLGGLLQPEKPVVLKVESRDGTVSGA

Assay [3] shares this target. Briefly: qHTS Assay for Activators of Cytochrome P450 3A4 (AID 885). Also: nearly all actives have a fitted effect of over 65% in size. Put shortly:
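Human CYP3A4 (20 nM) with Luciferin-PPXE at 25 uM (its KM) in 200 mM KPO4; 10 min compound preincubation, then NADPH regeneration and 60 min reaction at RT. Luciferin read by luminescence; normalized to 57 uM ketoconazole full inhibition.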

Assay [4] has as its target Cytochrome P450 2C19 (Homo sapiens) (UniProt P33261). The assay is described as follows: qHTS Assay for Inhibitors and Substrates of Cytochrome P450 2C19 (AID 899). Also: nearly all actives have a fitted effect of over 60% in size. Also: potency is read from the fitted curve at half-maximal effect. Put shortly:
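Human CYP2C19 (5nM) with Luciferin-H EGE at 10uM (its KM) in 50mM KPO4 was preincubated with compound for 10 min at 37C. NADPH regeneration started a 60 min 37C reaction. Luciferin was read by luminescence, normalized to 57uM ketoconazole.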

Assay [5] addresses Cytochrome P450 2D6 (Homo sapiens) (UniProt P10635). Briefly: qHTS Assay for Inhibitors and Substrates of Cytochrome P450 2D6 (AID 891).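 Also: luciferin methyl ether substrate demethylated by CYP2D6 with NADPH regeneration; % is scaled to controls: 0 for no effect and ±100 for the full control effect; nearly all actives have a fitted effect of over 60% in size.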 The essentials:
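Human CYP2D6 (5 nM) with 30 uM Luciferin-ME EGE (at Km) in 100 mM KPO4, compound preincubated 10 min, then NADPH regeneration system for 60 min at room temperature. Luciferin read by luminescence; normalized to 1.43 uM quinidine.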

Several values for one entry are separate records, joined by “and”; a condition that tells them apart may be missing. Equal entries are not always repeated. Results filed as inconclusive are left out. Where a structure was tested more than once in an assay, its records may differ in their call. Activity calls are given as the source filed them. Calls follow the shape of the dose curve; as a rule, active = well fitted curve in the direction sought with a large enough effect; inconclusive = small, poorly fitted or top-dose-only effect, or another doubt; inactive = no such curve, though single readings can be large; an effect the other way counts as inactive or inconclusive.

Sequence of Cytochrome P450 2C19 (Homo sapiens) (P33261 whole entry, looked up): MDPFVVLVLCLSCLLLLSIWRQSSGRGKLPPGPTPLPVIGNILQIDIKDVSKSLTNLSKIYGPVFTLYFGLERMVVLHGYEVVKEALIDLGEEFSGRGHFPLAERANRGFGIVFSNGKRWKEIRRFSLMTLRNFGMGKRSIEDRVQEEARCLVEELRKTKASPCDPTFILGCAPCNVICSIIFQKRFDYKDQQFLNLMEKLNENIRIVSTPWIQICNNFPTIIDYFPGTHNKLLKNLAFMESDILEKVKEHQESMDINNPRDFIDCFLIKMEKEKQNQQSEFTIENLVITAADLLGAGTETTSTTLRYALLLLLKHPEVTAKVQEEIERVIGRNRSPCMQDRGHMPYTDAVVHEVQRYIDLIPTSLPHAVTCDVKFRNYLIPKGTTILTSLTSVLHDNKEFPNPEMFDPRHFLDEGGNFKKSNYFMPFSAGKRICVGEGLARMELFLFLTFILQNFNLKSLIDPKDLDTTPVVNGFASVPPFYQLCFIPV
Sequence of Cytochrome P450 2C9 (Homo sapiens) (P11712 whole entry, looked up): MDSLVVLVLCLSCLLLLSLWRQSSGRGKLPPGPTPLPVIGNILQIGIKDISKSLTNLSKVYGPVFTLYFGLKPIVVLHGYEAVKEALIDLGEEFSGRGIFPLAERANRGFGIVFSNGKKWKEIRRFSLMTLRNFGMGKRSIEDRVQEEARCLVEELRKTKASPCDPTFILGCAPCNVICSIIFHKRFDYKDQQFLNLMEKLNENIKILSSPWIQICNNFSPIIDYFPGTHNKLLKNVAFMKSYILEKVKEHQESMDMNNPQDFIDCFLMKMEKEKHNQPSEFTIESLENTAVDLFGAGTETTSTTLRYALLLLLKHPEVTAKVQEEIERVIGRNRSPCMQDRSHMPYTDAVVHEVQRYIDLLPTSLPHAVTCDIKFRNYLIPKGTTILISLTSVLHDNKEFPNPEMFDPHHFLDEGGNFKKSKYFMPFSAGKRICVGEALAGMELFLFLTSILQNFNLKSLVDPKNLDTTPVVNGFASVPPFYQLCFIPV
Sequence of Cytochrome P450 2D6 (Homo sapiens) (P10635 whole entry, looked up): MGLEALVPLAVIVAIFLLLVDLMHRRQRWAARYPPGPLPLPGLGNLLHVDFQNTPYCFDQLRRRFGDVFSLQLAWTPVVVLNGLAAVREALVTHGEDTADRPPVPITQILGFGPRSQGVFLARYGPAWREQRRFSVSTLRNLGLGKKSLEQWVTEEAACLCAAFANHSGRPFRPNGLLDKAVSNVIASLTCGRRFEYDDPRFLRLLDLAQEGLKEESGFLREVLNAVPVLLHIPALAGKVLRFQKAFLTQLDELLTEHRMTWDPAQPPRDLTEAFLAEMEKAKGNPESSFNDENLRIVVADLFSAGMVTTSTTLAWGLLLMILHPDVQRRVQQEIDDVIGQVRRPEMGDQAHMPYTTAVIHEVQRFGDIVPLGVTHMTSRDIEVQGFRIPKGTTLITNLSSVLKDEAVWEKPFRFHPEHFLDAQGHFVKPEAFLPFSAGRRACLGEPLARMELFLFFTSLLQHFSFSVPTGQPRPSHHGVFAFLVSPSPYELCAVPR

In the case of `COc1ccc(O[C@H]2C=C[C@@H](c3ccccc3)O[C@H]2CO/N=C2/c3cc(OC)ccc3O[C@@H](c3cccc(OC)c3)[C@H]2O)cc1`, the results for the Potency in assay [1], in assay [2] and in assay [4] were 3.16 µM (active), 3.16 µM (active) and 0.501 µM (active), respectively. In assay [3], the activity change, positive = activation was -100% [at 11.4 µM] (inactive).

As for `CC(=O)OCC1OC(C#CCCc2ccccc2)C=CC1OC(C)=O` (stereo unspecified), the Potency result in assay [1], in assay [5] and in assay [4] was “inactive” each time. Also, the Potency in assay [2] is 3.16 µM (active). Further, the activity change, positive = activation in assay [3] is -61.8% [at 11.4 µM] (inactive).

Turning to `OCC1OC(c2ccccc2)C=CC1Oc1cc(Cl)cc(Cl)c1` (stereo unspecified), the Potency entry in assay [1] and in assay [5] was “inactive” throughout. Further, the activity change, negative = inhibition in assay [2] is 5.16% [at 11.4 µM] (inactive).

In the case of `CCOC(=O)OCC1OC(C#CC(C)(C)C)C=CC1OC(=O)OCC` (stereo unspecified), the Potency entry in assay [1] and in assay [5] was “inactive” throughout. For the same compound, the activity change, negative = inhibition in assay [2] was -18.5% [at 11.4 µM] (inactive). The Potency in assay [4] was 2.51 µM (active).

Consider `Cc1ccc(S(=O)(=O)N[C@@H](CCc2ccccc2)CC(=O)C(C)(C)C)cc1`, for which the values for the Potency in assay [1], in assay [2] and in assay [4] were 3.98 µM (active), 1.58 µM (active) and 1.58 µM (active), respectively. Further, in assay [3], the activity change, positive = activation was -96.1% [at 11.4 µM] (inactive).

In the case of `CC12C=C(/C=C/C=C/c3ccccc3)C(C)(C1)C(/C=C/c1ccccc1)CC2=O` (stereo unspecified), the Potency in assay [1] is 3.16 µM (active); in assay [2], 3.98 µM (active); in assay [4] it was 1.58 µM (active). For the same compound, the activity change, positive = activation in assay [3] was -62.5% [at 11.4 µM] (inactive).

Consider `CC(C)C(=O)NC(=O)C1CCCN1C(=O)/C=C/c1ccccc1` (stereo unspecified), for which the Potency entry in assay [1], in assay [5] and in assay [4] was “inactive” throughout. Further, in assay [2], the activity change, negative = inhibition was -10.1% [at 11.4 µM] (inactive).

On to `CCCCCCC/C=C/C1=CC2(C)CC1(C)C(CCCCCCC)CC2=O` (stereo unspecified), for which the Potency result in assay [1], in assay [5] and in assay [4] was “inactive” throughout. In addition, the activity change, negative = inhibition in assay [2] is -15% [at 11.4 µM] (inactive).

For the compound `Cc1ccccc1OC1C=CC(c2ccccc2)OC1CO` (stereo unspecified), the Potency entry in assay [1] and in assay [5] was “inactive” throughout. In addition, the activity change, negative = inhibition in assay [2] was -11.7% [at 11.4 µM] (inactive). Besides, in assay [4], the Potency was 5.01 µM (active).

`CCOC(=O)CCCCC1=CC2=CC(=O)C(C)(O)C(=O)C2=CO1` (stereo unspecified): the Potency result in assay [1], in assay [5] and in assay [4] was “inactive” in each case. Moreover, in assay [2], the activity change, negative = inhibition was -20.4% [at 11.4 µM] (inactive).

Turning to `C=CCC1C=CC(OC(=O)OCC)C(COC(=O)OCC)O1` (stereo unspecified), the Potency entry in assay [1] and in assay [5] was “inactive” throughout. Further, the activity change, negative = inhibition in assay [2] was -26.9% [at 11.4 µM] (inactive). Moreover, the Potency in assay [4] is 0.794 µM (active).

As to `COC(=O)CC1=COC(O)C2C(CO)=CC[C@@H]12` (stereo partly specified), the Potency result in assay [1], in assay [5] and in assay [4] was “inactive” each time. For the same compound, the activity change, negative = inhibition in assay [2] was -14.7% [at 11.4 µM] (inactive).

As for `COC(=O)NC(c1ccccc1)[C@]1(C(C)=O)CCCC1=O` (stereo partly specified), the Potency result in assay [1], in assay [5] and in assay [4] was “inactive” throughout. In assay [2], the activity change, negative = inhibition was -20.1% [at 11.4 µM] (inactive).

`COC(=O)NC(CC(C)=O)c1ccc(F)cc1` (stereo unspecified): the Potency entry in assay [1], in assay [5] and in assay [4] was “inactive” in each case. The activity change, negative = inhibition in assay [2] was -12% [at 11.4 µM] (inactive).

For `CCOC(=O)[C@]1(C(NC(=O)OC)c2ccco2)CCCC1=O` (stereo partly specified), the Potency result in assay [1], in assay [5] and in assay [4] was “inactive” each time. The activity change, negative = inhibition in assay [2] is -19.8% [at 11.4 µM] (inactive).

For the compound `CC1(C)OC(C(O)(c2cc(F)c(F)c(F)c2)c2cc(F)c(F)c(F)c2)C(C(O)(c2cc(F)c(F)c(F)c2)c2cc(F)c(F)c(F)c2)O1` (stereo unspecified), the Potency result in assay [1], in assay [5] and in assay [4] was “inactive” throughout. For the same compound, the activity change, negative = inhibition in assay [2] is -15% [at 11.4 µM] (inactive).

As for `CC1CCC2C(=O)N3CCCC3C(=O)N2C1c1ccc(Br)cc1` (stereo unspecified), the Potency in assay [1] is 631 nM (active) and inactive. In assay [2], the activity change, negative = inhibition was -43.7% [at 11.4 µM] (inactive) and -27.2% [at 11.4 µM] (inactive). Further, the Potency result in assay [5] and in assay [4] was “inactive” throughout.

Regarding `Cc1c(OCc2ccccc2)cccc1OCc1ccccc1`, the Potency entry in assay [1], in assay [5] and in assay [4] was “inactive” in each case. The activity change, negative = inhibition in assay [2] is -25.2% [at 11.4 µM] (inactive).

On to `COC(=O)NC(CC(C)=O)c1ccc(Cl)cc1` (stereo unspecified), for which the Potency result in assay [1], in assay [5] and in assay [4] was “inactive” in each case. Also, the activity change, negative = inhibition in assay [2] was -19.1% [at 11.4 µM] (inactive).

Consider `CCC1OCCC=CC1C` (stereo unspecified), for which the Potency entry in assay [1], in assay [5] and in assay [4] was “inactive” each time. For the same compound, the activity change, negative = inhibition in assay [2] is -15% [at 11.4 µM] (inactive).

As to `CC1CCC(C(=O)O)NC1c1ccc(C#CCN(C)C)cc1` (stereo unspecified), the Potency result in assay [1], in assay [5] and in assay [4] was “inactive” in each case. Also, the activity change, negative = inhibition in assay [2] is -30.5% [at 11.4 µM] (inactive).

In the case of `CCN1C(C)=C(C(=O)OC)C(c2ccccc2)N2C(=O)[C@@]3(C(=O)OC)O[C@@]12C1C(=O)N(C)C(=O)C13` (stereo partly specified), the Potency entry in assay [1], in assay [5] and in assay [4] was “inactive” in each case. Further, the activity change, negative = inhibition in assay [2] was -27.7% [at 11.4 µM] (inactive).

Consider `CCOC(=O)OCC1OC(c2ccc(C(C)=O)cc2)C=CC1OC(=O)OCC` (stereo unspecified), for which the Potency result in assay [1], in assay [5] and in assay [4] was “inactive” in each case. Besides, in assay [2], the activity change, negative = inhibition is -24.1% [at 11.4 µM] (inactive).

With `CCN1C(C)=C(C(=O)OC)C(c2ccccc2)N2C(=O)[C@](O)(C(=O)OC)CC(C(C)=O)=C12` (stereo partly specified), the Potency result in assay [1], in assay [5] and in assay [4] was “inactive” each time. The activity change, negative = inhibition in assay [2] was -13.9% [at 11.4 µM] (inactive).
